Assay outcomes (PubChem BioAssay)
ALDH1A1 inh: blocks purified human ALDH1A1 activity; Purified ALDH1A1, NADH fluorescence, propionaldehyde substrate; Potency, µM (titrated, usually from 75.3 µM), without a hit: top-dose activity, negative = inhibition, usual class: inhibitors; 7.3% of 220,000 active; active means well fitted inhibition curve with a large enough effect, not every such curve was filed as active; inconclusive means small, poorly fitted or top-dose-only effect, or another doubt; inactive means no such curve, though single readings can be large or run the other way;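 further: plate controls were no enzyme wells and a reference inhibitor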
HPGD block: blocks human HPGD enzyme activity | 4.3% of 150,000 active | Potency, µM, for the others: at the highest dose activity change, negative = inhibition, hits mostly inhibitors | P15428 | purified HPGD, NADH fluorescence kinetic, PGE2 substrate; active means well fitted inhibition curve with a large enough effect, not every such curve was filed as active; inconclusive means small, poorly fitted or top-dose-only effect, or another doubt; inactive means no such curve, though single readings can be large or run the other way
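NADH formation kinetics: reaction with 30 uM PGE2 and 1 mM NAD+ (final), 20 nM enzyme, Tris-HCl pH 8 with Tween 20, after 15 min compound preincubation at room temperature. Fluorescence change, last versus first of five reads.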
NPSR antagonist: antagonists of human neuropeptide S receptor cAMP signaling; Potency, µM (highest dose often 38.3 µM), for the others: at the highest dose activity change, negative = inhibition, most hits filed as inhibitors; Q6W5P4; CHO-NPSR cells, cAMP TR-FRET, antagonist mode; AID 1461; 1% of 220,000 active; further: nearly all actives have a fitted effect of over 50% in size
Target sequence (Q6W5P4 whole entry, looked up): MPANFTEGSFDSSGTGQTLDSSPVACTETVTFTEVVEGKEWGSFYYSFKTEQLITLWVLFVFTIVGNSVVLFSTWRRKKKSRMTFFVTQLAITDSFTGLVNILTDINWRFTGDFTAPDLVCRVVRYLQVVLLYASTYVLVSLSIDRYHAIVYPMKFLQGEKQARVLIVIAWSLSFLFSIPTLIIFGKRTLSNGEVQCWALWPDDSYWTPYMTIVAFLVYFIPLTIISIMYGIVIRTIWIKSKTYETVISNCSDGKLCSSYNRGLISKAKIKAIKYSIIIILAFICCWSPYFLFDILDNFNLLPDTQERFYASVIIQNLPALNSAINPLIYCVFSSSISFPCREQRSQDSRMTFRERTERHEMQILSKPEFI
Tau fibril ThT: inhibitors of human tau fibril formation, thioflavin T binding; P10636; recombinant tau K18 P301L, heparin-induced fibrillization, ThT fluorescence; Potency, µM (highest dose often 57.4 µM), without a hit: top-dose activity, negative = inhibition, most hits filed as inhibitors; AID 1460; 2.1% of 270,000 active; further: nearly all actives have a fitted effect of over 55% in size
Target sequence (P10636 561-689 P618L limits assumed): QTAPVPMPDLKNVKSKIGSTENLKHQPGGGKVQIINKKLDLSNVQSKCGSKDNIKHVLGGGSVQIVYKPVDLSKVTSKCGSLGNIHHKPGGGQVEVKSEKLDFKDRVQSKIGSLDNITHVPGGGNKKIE
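Aggregation was driven by heparin (20 uM final) acting on recombinant tau […] bearing P301L in 100 mM sodium acetate pH 7; fibrils were detected with Thioflavin T.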
Tau fluor cs: counter-screen for tau fibril formation inhibitors; tau K18 P301L Alexa594 fluorescence, heparin fibrillization; Potency, µM (titrated, usually from 57.7 µM), for inactives: top-dose activity change, negative = decrease; 0.93% of 280,000 active; AID 1463; further: nearly all actives have a fitted effect of over 55% in size
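Human K18 P301L tau (15 uM unlabeled plus 0.24 uM Alexa 594-labeled, final) in 100 mM sodium acetate pH 7 was mixed with compound and 20 uM heparin and incubated 6 hr at 37 C.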
Tau FP inhib: blocks human tau fibril formation measured by polarization. P10636. K18 P301L tau heparin fibrillization, Alexa594 FP, 6 h. Potency, µM (top dose mostly 57.7 µM), for the others: at the highest dose activity, negative = inhibition, most hits filed as inhibitors. 0.39% of 280,000 active. AID 1468; further: nearly all actives have a fitted effect of over 55% in size
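Heparin (20 uM) drove fibril formation of recombinant tau K18 P301L, 15 uM unlabeled with 0.24 uM Alexa 594 label, for 6 hr at 37 C in 100 mM sodium acetate pH 7. Fluorescence polarization (555/632 nm) read 1 hr after 30 uM ThT.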
* hit, by the source's call; ? = inconclusive; . = no result shown; ! = not confirmed by another sample; [ ] = dose if it differs, or a comment. The list is not random: actives were taken first. Their share in the collection is about 9.5%. Unless noted, the call rests on the fitted dose curve; in most records, active means well fitted curve in the direction sought with a large enough effect; inconclusive means small, poorly fitted or top-dose-only effect, or another doubt; inactive means no such curve, though single readings can be large; an effect the other way counts as inactive or inconclusive. Unless noted, on the % scale 0 is the no-effect control and ±100 the full control effect; potency means the concentration at half of the fitted maximal effect.

SMILES	ALDH1A1 inh	HPGD block	NPSR antagonist	Tau fibril ThT	Tau fluor cs	Tau FP inhib
COc1ccc(/C=C/C=C2\N=C(SC)SC2=O)cc1	?	-22%	-3%	4µM*	-29%	?
CCc1ccccc1NC(=O)Cn1nnc(C(=O)NCc2cccc(OC)c2)c1N	.	.	.	-9%	-11%	-14%
COc1ccc(C(=O)O)c(O)c1OC	-2%	-7%	.	-8%	-19%	?
COCCNC(=O)c1cc(-c2ccccc2OC)on1	?	?	7%[46.1 µM]	-10%	-3%	-4%
C[N+](C)(C)c1ncnc2c1ncn2[C@@H]1CCCCO1	-1%[13.5 µM]	-7%	.	.	.	.
Cc1ccc(-c2nc(N3CCOCC3)sc2C(=O)N2CCCCC2)cc1	7.9µM*	0%	-20%	-1%	-4%	0%
Cn1nnnc1SCC(=O)Nc1ccccc1N1CCOCC1	1%	-8%	-3%[46.1 µM]	-6%	-4%	-2%
COc1cc(/C=C2\SC(=S)N(N(C)c3ccccc3)C2=O)ccc1O	?	.	56%	25µM*	25µM*[quencher]	-4%
Cc1ccc(-n2c(SCC(=O)OC(C)C)nnc2-c2ccncc2)cc1	1%	-21%	-13%[46.1 µM]	-1%	2%	5%
CCOc1ccc2nc(SCC(=O)NC(=O)NCc3ccco3)sc2c1	5%	-23%	-7%[46.1 µM]	-11%	-14%	-4%
COc1ccc(C2CC(=O)N(CCCN(C)CCc3ccc(OC)c(OC)c3)C2)cc1 (stereo not drawn)	14µM*	.	11%	-8%	-4%	14%
C=CCn1c(SCC(=O)C(C)(C)C)nnc1-c1ccccn1	?	-21%	14%[46.1 µM]	-1%	-2%	1%
CCC(=O)Oc1oc(-c2ccccc2)nc1C=Nc1ccc(C)cc1	.	.	-32%	?	-17%	-2%
O=C1/C(=C\c2ccco2)SC(=S)N1c1ccc(O)cc1	?	-12%	-15%	18µM*	?	-9%
CCC(=O)c1ccc(OCC(=O)c2ccc3c(c2)NC(=O)CO3)cc1	4%	.	33%	?	-9%	-5%
Cc1ccccc1NC(=O)c1c(C)nc(SCC(=O)OCc2ccccc2)c(C#N)c1-c1ccc(F)cc1	?	-24%	-5%[46.1 µM]	-1%	-16%	-6%
Cc1nn(C(C)C(=O)N/N=C/c2ccc(N(C)C)cc2)c(C)c1[N+](=O)[O-] (stereo not drawn)	.	.	39%	-18%	-25%	3%
Cc1cc(N)n2ncc(-c3ccc(Cl)cc3)c2n1	?	?	?	?	14µM*[quencher]	?
CCCCCCNC(=O)N[C@H](C(=O)NCCC[C@H]1CN2C(=NC[C@H]2C)N1CCC(c1ccccc1)c1ccccc1)C(C)O (stereo partly drawn)	.	.	10µM*	-16%	-4%	-7%
COc1cc(NC(=O)Cn2ncc3c([nH]c4ccc(C)cc43)c2=O)cc(OC)c1OC	.	.	.	1%	-5%	-19%
CC(=O)C1=C(S(=O)(=O)c2ccc(C)cc2)CS(=O)(=O)C1	1.3µM*	.	-34%	25µM*	-20%	28µM*
COc1ccc(NC2=C(Cl)C(=O)N(CCc3ccccc3)C2=O)c(OC)c1	?	16µM*	-12%	?	?	?
Cc1ccccc1-c1nc(NCc2cccnc2)c2ccccc2n1	22µM*	-24%	.	-10%	-22%	?
CCOc1cccc(OCCCn2c(-c3ccc(Br)cc3)nc3ccccc3c2=O)c1	.	.	.	-8%	-8%	?
Cc1cc(C(=O)N/N=C/c2cc(Cl)cc([N+](=O)[O-])c2O)n[nH]1	.	.	-59%	13µM*	?	-11%
SMILES	ALDH1A1 inh	HPGD block	NPSR antagonist	Tau fibril ThT	Tau fluor cs	Tau FP inhib
Cc1cc(C)c(S(=O)(=O)/N=C2\C=CC(=O)C(Cl)=C2)c(C)c1	?	20µM*	0%[46.1 µM]	?	?	-4%
O=C1c2ccncc2C(=O)N1Cc1cccc(Cl)c1	1%	18µM*	-3%[46.1 µM]	6%	-4%	-5%
CC(=O)NCCNc1nc(-c2cccc(C#N)c2)nc2ccccc12	-8%	.	.	.	.	.
CCOC(=O)C1=C(c2ccccc2)NC(=O)NC1c1cc(Cl)c(O)c(OC)c1 (stereo not drawn)	11%	.	-6%	-8%	-9%	8%
Nc1ccccc1SC1CC(=O)N(c2ccc(Cl)c(Cl)c2)C1=O (stereo not drawn)	2%	.	38%	5%	?	28µM*
O=C(C1CCN(C2CC(=O)N(Cc3ccccc3)C2=O)CC1)N1CCCCCC1 (stereo not drawn)	11µM*	?	-5%[46.1 µM]	-6%	-6%	-6%
CCN(CC)c1ccc(N)cc1S(=O)(=O)Nc1ccccc1OC	.	.	-8%	25µM*	-23%	?
CCC1=C/C(=C/N(C)c2ccccc2)C(=O)S1	25µM*	22µM*	-10%[46.1 µM]	25µM*	?	?
COc1ccc(CN2C=C3C(=O)C(C)(OC(=O)C4CCCC4)C(=O)C=C3C=C2c2ccsc2)cc1 (stereo not drawn)	-10%[13.5 µM]	1%	-22%	18µM*!	-7%[11.6 µM]	?
CCCC(c1nnnn1C1CCCC1)N1CCN(c2ccccc2F)CC1 (stereo not drawn)	?	-15%	-21%[46.1 µM]	-9%	-6%	3%
Cc1oc(C(C)(C)C)cc1C(=O)Nc1cccc(/C=C/C(=O)O)c1	-13%	-16%	3%[46.1 µM]	-10%	-1%	2%
N#Cc1ccc(OCC(=O)Nc2cc(S(=O)(=O)N3CCOCC3)ccc2N2CCOCC2)cc1	.	.	3%	-13%	-19%	-3%
O=C(/C=C/c1cccc([N+](=O)[O-])c1)c1ccccc1	-4%	-7%	.	?	-8%	10%
Nc1ncnc2nn([C@H]3O[C@@H](CO)[C@@H](O)[C@H]3O)nc12	3%[13.5 µM]	-13%	.	.	.	.
Cc1ccc(NCCC(=O)c2ccc(Cl)c(Cl)c2)cc1	0.79µM*	-15%	-11%[46.1 µM]	?	-16%	11%
O=c1oc2cc(O)ccc2cc1-c1ccc2c(c1)OCCO2	?	?	.	?	?	-3%
O=C(NNC(=O)c1sc2ccccc2c1Cl)Nc1ccc(Cl)cc1	8.9µM*	-8%	-12%[46.1 µM]	-8%	-8%	-13%
C(=N\Nc1nc2ccccc2[nH]1)/c1ccc2c(c1)OCCO2	12%	.	23%	4µM*	?	12%
NC(=S)n1[nH]c(-c2ccc([N+](=O)[O-])cc2)c(N=Nc2cccc(Cl)c2)c1=O	?	.	-46%	13µM*	14µM*[quencher]	6%
O=[N+]([O-])c1ccc(N2CCOCC2)nc1	?	?	-6%[46.1 µM]	-14%	4%	3%
CCOc1ccc(NC(=O)CN2C(=O)CC(C)Sc3ccccc32)cc1 (stereo not drawn)	.	.	.	-8%	-9%	1%
CCCCN(C(=O)C1CCC(CNS(=O)(=O)c2cccc3nsnc23)CC1)c1ccccc1 (stereo not drawn)	.	.	.	-13%	-13%	1%
O=C(NOC(=O)c1ccccc1)c1ccccc1	20µM*	.	-12%	?	-4%	14%
COc1ccc(Cn2c(C)c(C)c(C#N)c2NC(=O)Nc2ccc(Cl)cc2)cc1	?	-3%	-6%[46.1 µM]	?	?	?
Cc1nnc(SCC(=O)N2c3ccccc3CC2C)s1 (stereo not drawn)	9%	-1%	-4%[46.1 µM]	-5%	5%	8%
